Data taken from PubChem BioAssay (NCATS).
Records with an inconclusive call do not appear. Unless noted, the call rests on the fitted dose curve; in most records, active means well fitted curve in either direction with a large enough effect (not every such curve was filed as active); inconclusive means small, poorly fitted or top-dose-only effect, or another doubt; inactive means flat fitted curve, though single readings scatter.

Experiments:
[1] = AP1 Signaling Pathway (AID 357); conditions: ME-180 AP-1-bla reporter, EGF-induced, beta-lactamase ratio, 5 h; at 17.2 µM (top of the series) unless noted;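 further: ME-180 reporter cells stimulated with EGF at its EC50 level; on the % scale 0 is the no-effect control and ±100 the full control effect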
How it was run: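 Cells are seeded overnight, exposed to compound titrations and an EC50 level of EGF for 5 hours at 37 °C, then loaded with CCF4 dye for 2.5 hours. Beta-lactamase activity under the AP-1 element is read as a blue/green ratio.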

[2] = NFAT Signaling Pathway (AID 444); conditions: Jurkat NFAT-bla M1, carbachol, beta-lactamase ratio, 5 h; at 17.2 µM (top of the series) unless noted;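 further: carbachol stimulus at about its EC50 of 1 µM final; on the % scale 0 is the no-effect control and ±100 the full control effect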
How it was run: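 Jurkat cells with NFAT-driven β-lactamase reporter and co-expressed M1 receptor, stimulated with carbachol (final 1 uM, ~EC50), compound titration, 5 h at 37 °C. CCF4 loaded 1 h at RT; 460/530 nm ratio gave %activity and AC50.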

[3] = Stat Signaling Pathway (AID 446); conditions: ME-180 SIE beta-lactamase reporter, IL-6 stimulated, 5 h; at 17.2 µM (top of the series) unless noted;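 further: ME-180 cervical cancer cells given 40 pM IL-6 alongside compound; SIE-controlled beta-lactamase reporter measured as 460/530 nm FRET emission ratio; on the % scale 0 is the no-effect control and ±100 the full control effect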
How it was run: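 Screening format detects activators and inhibitors alike: ME-180 SIE-bla cells stimulated at 40 pM IL-6 for 5 hrs with compound, then dual-emission beta-lactamase read at 405 nm excitation.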

[4] = biological target: Glucocorticoid receptor (Homo sapiens) (UniProt P04150); assay: GR-GFP Redistribution (AID 450;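 active means compounds whose dose series gives a full or clear partial fitted curve of increased nuclear translocation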; further: potency means the concentration at half of the fitted maximal effect)
Sequence of Glucocorticoid receptor (Homo sapiens) (P04150 whole entry, looked up): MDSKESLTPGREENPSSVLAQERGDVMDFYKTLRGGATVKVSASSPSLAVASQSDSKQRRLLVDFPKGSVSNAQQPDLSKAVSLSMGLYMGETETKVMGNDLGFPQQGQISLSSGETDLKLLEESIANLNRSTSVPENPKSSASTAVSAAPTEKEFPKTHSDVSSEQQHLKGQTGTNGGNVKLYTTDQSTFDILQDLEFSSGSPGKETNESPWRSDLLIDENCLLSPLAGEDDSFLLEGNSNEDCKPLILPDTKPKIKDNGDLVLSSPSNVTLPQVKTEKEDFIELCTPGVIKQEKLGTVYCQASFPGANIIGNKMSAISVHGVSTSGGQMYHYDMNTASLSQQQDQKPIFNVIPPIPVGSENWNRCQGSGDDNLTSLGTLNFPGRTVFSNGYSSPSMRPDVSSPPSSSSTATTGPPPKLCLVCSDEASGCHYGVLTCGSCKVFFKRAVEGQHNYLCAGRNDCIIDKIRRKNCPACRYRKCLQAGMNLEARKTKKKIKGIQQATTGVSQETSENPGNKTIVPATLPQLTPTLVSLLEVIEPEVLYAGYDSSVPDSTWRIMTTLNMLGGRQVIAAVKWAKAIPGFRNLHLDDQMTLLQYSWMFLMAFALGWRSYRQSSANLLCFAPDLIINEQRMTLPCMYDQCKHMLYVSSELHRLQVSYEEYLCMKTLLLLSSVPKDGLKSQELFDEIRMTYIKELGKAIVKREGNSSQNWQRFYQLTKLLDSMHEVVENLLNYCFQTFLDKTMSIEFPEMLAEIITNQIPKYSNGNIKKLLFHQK

CCC(=O)O[C@@H]1CC(=O)O[C@H](C)CC=CC=C[C@@H](O)[C@H](C)C[C@H](CC=O)[C@H](O[C@H]2O[C@H](C)[C@@H](O[C@H]3C[C@@](C)(O)[C@@H](OC(=O)CC)[C@H](C)O3)[C@H](N(C)C)[C@H]2O)[C@H]1OC
inactive: activity change, negative = inhibition [1] 1.11% | activity change, negative = inhibition [2] 8.88% | activity, negative = inhibition [3] -1.1% | Potency [4] > 20.6 µM

COc1ccc(C2CC(c3ccccc3)Nc3nc(N)nn32)cc1 (centres undefined)
inactive: activity change, negative = inhibition [1] 9.32% | activity change, negative = inhibition [2] -6.69% | activity, negative = inhibition [3] 1.39% | Potency [4] > 20.6 µM

Cc1nc(-c2coc3cc(OCC(=O)O)ccc3c2=O)cs1
inactive: activity change, negative = inhibition [1] 7.54% | activity change, negative = inhibition [2] -2.11% | activity, negative = inhibition [3] 3.59% | Potency [4] > 20.6 µM

Cn1c(O)c(C=Nc2ccc(Cc3ccncc3)cc2)c(=O)n(C)c1=O
inactive: activity change, negative = inhibition [1] -2.77% | activity change, negative = inhibition [2] -10.1% | activity, negative = inhibition [3] -1.74% | Potency [4] > 20.6 µM

O=C(c1ccccc1)n1c(=S)nc2ccccn21
inactive: activity change, negative = inhibition [1] 4.19% | activity change, negative = inhibition [2] -14% | activity, negative = inhibition [3] -3.1% | Potency [4] > 20.6 µM

COc1ccc(CCNc2nc3c(c(=O)n(C)c(=O)n3C)n2C)cc1OC
inactive: activity change, negative = inhibition [1] -2.56% | activity change, negative = inhibition [2] 3.63% | activity, negative = inhibition [3] -0.466% | Potency [4] > 20.6 µM

O=C1C(=O)N(Cc2cccnc2)C(c2ccccn2)/C1=C(/O)c1ccc(Br)cc1 (centres undefined)
inactive: activity change, negative = inhibition [1] -19.9% | activity change, negative = inhibition [2] 15.2% | activity, negative = inhibition [3] -10.5% | Potency [4] > 20.6 µM

COc1cccc(OC)c1C(=O)N1CCN(S(=O)(=O)c2ccc(C)cc2)CC1
inactive: activity change, negative = inhibition [1] -12.3% | activity change, negative = inhibition [2] -1.17% | activity, negative = inhibition [3] 6.68% | Potency [4] > 20.6 µM

C=CCOc1nc2c(c(=O)n(C)c(=O)n2C)n1Cc1ccccc1Cl
inactive: activity change, negative = inhibition [1] -0.647% | activity change, negative = inhibition [2] -10.1% | activity, negative = inhibition [3] -0.000949% | Potency [4] > 20.6 µM

O=C(Oc1ccccc1N1C(=O)CCC1=O)c1ccco1
inactive: activity change, negative = inhibition [1] 11.4% | activity change, negative = inhibition [2] 8.69% | activity, negative = inhibition [3] 1.19% | Potency [4] > 20.6 µM

CCCC1Cc2c(sc3nc(SC)nc(N)c23)CO1 (centres undefined)
inactive: activity change, negative = inhibition [1] -3.09% | activity change, negative = inhibition [2] -10.7% | activity, negative = inhibition [3] -1.16% | Potency [4] > 20.6 µM

COc1cccc(C2CC(c3ccccc3Cl)n3nc(N)nc3N2)c1 (centres undefined)
inactive: activity change, negative = inhibition [1] -5.25% | activity change, negative = inhibition [2] -4.65% | activity, negative = inhibition [3] -3.07% | Potency [4] > 20.6 µM

CCOC(=O)CC1=C(C(=O)OCC)C(c2cc(OC)c(OC)cc2OC)C(C#N)=C(N)O1 (centres undefined)
inactive: activity change, negative = inhibition [1] 0.567% | activity change, negative = inhibition [2] -1.8% | activity, negative = inhibition [3] 10.5% | Potency [4] > 20.6 µM

COc1ccc(-c2oc3ncn4nc(Cc5ccccc5)nc4c3c2-c2ccc(OC)cc2)cc1
inactive: activity change, negative = inhibition [1] -0.634% | activity change, negative = inhibition [2] -13% | activity, negative = inhibition [3] -13.3% | Potency [4] > 20.6 µM

CC1CN(C2CCN(C(=O)COc3ccccc3)CC2)CC(C)O1 (centres undefined)
inactive: activity change, negative = inhibition [1] -6.79% | activity change, negative = inhibition [2] -12.5% | activity, negative = inhibition [3] -1.27% | Potency [4] > 20.6 µM

CCC(=O)NC1(C(F)(F)F)C(=O)Nc2c1c(=O)[nH]c(=O)n2Cc1ccco1 (centres undefined)
inactive: activity change, negative = inhibition [1] 6.62% | activity change, negative = inhibition [2] 18.9% | activity, negative = inhibition [3] -0.859% | Potency [4] > 20.6 µM

CCN(CC)c1nc(N2CCOCC2)c(C#N)c2c1CN(C)CC2
inactive: activity change, negative = inhibition [1] -1.52% | activity change, negative = inhibition [2] 12.3% | activity, negative = inhibition [3] 9.24% | Potency [4] > 20.6 µM

CCCCOC(=O)c1ccc(NC(=O)CSc2nncn2C)cc1
inactive: activity change, negative = inhibition [1] 6.24% | activity change, negative = inhibition [2] 4.69% | activity, negative = inhibition [3] 4.52% | Potency [4] > 20.6 µM

CCCCOc1ccccc1P(=O)(O)CP(=O)(c1ccccc1)c1ccccc1
inactive: activity change, negative = inhibition [1] -13.5% | activity change, negative = inhibition [2] -17% | activity, negative = inhibition [3] -14.9% | Potency [4] > 20.6 µM

CCCOc1cccc(C2C(C(=O)c3ccc(C)o3)=C(O)C(=O)N2CCCN(C)C)c1 (centres undefined)
inactive: activity change, negative = inhibition [1] -10.8% | activity change, negative = inhibition [2] 10.1% | activity, negative = inhibition [3] 5.19% | Potency [4] > 20.6 µM

Cc1cc(C(=O)O)c(CSc2ncn[nH]2)o1
inactive: activity change, negative = inhibition [1] 12.5% | activity change, negative = inhibition [2] 19.7% | activity, negative = inhibition [3] 8.82% | Potency [4] > 20.6 µM

COc1ccc(C2=Nn3c(nnc3-c3ccccn3)SC2)cc1
inactive: activity change, negative = inhibition [1] -4.44% | activity change, negative = inhibition [2] 2.81% | activity, negative = inhibition [3] 6.62% | Potency [4] > 20.6 µM

Cn1ncc(N=Cc2c(O)ccc3ccccc23)c1C(=O)N1CCOCC1
inactive: activity change, negative = inhibition [1] 1.1% | activity change, negative = inhibition [2] -28.4% | activity, negative = inhibition [3] -16.5% | Potency [4] > 20.6 µM

COc1ccccc1C1/C(=C(/O)c2ccc(C)cc2)C(=O)C(=O)N1CCN1CCOCC1 (centres undefined)
inactive: activity change, negative = inhibition [1] -9.75% | activity change, negative = inhibition [2] 19.8% | activity, negative = inhibition [3] 1.99% | Potency [4] > 20.6 µM

COc1ccc(C2CC(c3ccc(C)cc3)Nc3nc(N)nn32)cc1 (centres undefined)
inactive: activity change, negative = inhibition [1] -10.4% | activity change, negative = inhibition [2] 11.6% | activity, negative = inhibition [3] 1.75% | Potency [4] > 20.6 µM

Cc1ccccc1NC(=O)NCCc1nc2ccccc2[nH]1
inactive: activity change, negative = inhibition [1] -3.68% | activity change, negative = inhibition [2] -10.3% | activity, negative = inhibition [3] -7.53% | Potency [4] > 20.6 µM
